Assay results taken from PubChem BioAssay AID1159580 (chemical genetic matrix, 2015).
Values joined by “and” are separate entries in the source; they are usually repeats but may differ in a detail not shown here. Equal values may be shown once. Out of some 5,500 compounds screened, about 2,000 (36%) were called active. About 18% were inconclusive and are not listed. No stated cut-off is given here; in the data, active means normalized growth mostly below about 0.91 (no sharp cut-off); inconclusive means no clear call, values can overlap the other calls; inactive means mostly above about 0.92. Some of the results follow.

Experiment: chemical genetic growth profiling, strain panel (AID 1159580);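 further: tested at 20 µM; growth read once vehicle control cultures reached saturation at 30 °C; 1 = growth at the plate median or of vehicle wells; lower values mean less growth of the strain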
Settings: S. cerevisiae deletion strains, growth OD

Measured: normalized growth

COC(=O)C1=C(C)NC(C)=C(C(=O)OCCN(C)Cc2ccccc2)C1c1cccc([N+](=O)[O-])c1 (stereo not given)
inactive: locus YAL013W, strain DEP1, hits give low values 1 | locus YAL021C, strain ccr4, hits give low values 0.98 | locus YAL026C, strain drs2, hits give low values 0.979 | locus YAL030W, strain snc1, hits give low values 1.01 | locus YAL040C, strain CLN3, hits give low values 1.02 | locus YBL061C, strain skt5, hits give low values 0.984 | locus YBR009C, strain hhf1, hits give low values 0.984 | locus YBR021W, strain FUR4, hits give low values 0.935 | locus YBR023C, strain chs3, hits give low values 0.989 | locus YBR171W, strain sec66, hits give low values 0.986 | locus YBR229C, strain ROT2, hits give low values 0.952 | locus YBR231C, strain swc5, hits give low values 0.978 | locus YBR279W, strain paf1, hits give low values 0.975 | locus YCL011C, strain gbp2, hits give low values 0.969 | locus YCL016C, strain dcc1, hits give low values 0.982 | locus YCL029C, strain bik1, hits give low values 0.981 | locus YCL061C, strain MRC1 (second series), hits give low values 0.972 | locus YCL069W, strain vba3, hits give low values 1 | locus YCR088W, strain abp1, hits give low values 0.984 | locus YDL005C, strain med2, hits give low values 0.986 | locus YDL035C, strain GPR1, hits give low values 0.983 | locus YDL040C, strain nat1, hits give low values 0.973 | locus YDL074C, strain BRE1, hits give low values 0.917 | locus YDL101C, strain DUN1, hits give low values 0.979 | locus YDL134C, strain PPH21, hits give low values 0.976 | locus YDL185W, strain tfp1, hits give low values 0.977 | locus YDL192W, strain arf1, hits give low values 0.992 | locus YDR001C, strain nth1, hits give low values 0.974 | locus YDR069C, strain doa4, hits give low values 0.977 | locus YDR101C, strain arx1, hits give low values 0.986 | locus YDR137W, strain rgp1, hits give low values 1.02 | locus YDR150W, strain NUM1, hits give low values 0.977 and 0.972 | locus YDR159W, strain sac3, hits give low values 0.93 | locus YDR162C, strain NBP2, hits give low values 1 | locus YDR195W, strain ref2 0.96 | locus YDR297W, strain sur2, hits give low values 0.972 | locus YDR318W, strain mcm21, hits give low values 0.944 | locus YDR334W, strain swr1, hits give low values 0.925 | locus YDR335W, strain msn5, hits give low values 0.986 | locus YDR363W, strain ESC2, hits give low values 1.03 | locus YDR388W, hits give low values 0.993 | locus YDR392W, strain spt3, hits give low values 0.968 | locus YDR502C, strain sam2, hits give low values 0.981 | locus YEL003W, strain gim4, hits give low values 0.996 | locus YEL037C, strain rad23, hits give low values 0.981 | locus YEL061C, strain CIN8 (second series), hits give low values 0.99 | locus YEL061C, strain CIN8, hits give low values 0.994 | locus YER002W, strain NOP16, hits give low values 1.01 | locus YER015W, strain faa2, hits give low values 0.988 | locus YER016W, strain bim1, hits give low values 0.983 | locus YER110C, hits give low values 0.976 | locus YER111C, strain swi4, hits give low values 0.989 | locus YER155C, strain BEM2 (second series), hits give low values 0.968 | locus YER155C, strain BEM2, hits give low values 0.99 | locus YER167W, strain BCK2, hits give low values 0.994 | locus YFR010W, strain ubp6, hits give low values 0.978 | locus YGL078C, strain dbp3, hits give low values 0.979 | locus YGL086W, strain mad1, hits give low values 0.986 | locus YGL167C, strain pmr1, hits give low values 1.05 | locus YGL173C, strain kem1, hits give low values 0.982 | locus YGL227W, strain vid30, hits give low values 0.989 | locus YGL240W, strain doc1, hits give low values 0.97 | locus YGL248W, strain PDE1, hits give low values 0.991 | locus YGL253W, strain hxk2, hits give low values 0.988 | locus YGR078C, strain PAC10, hits give low values 0.955 | locus YGR135W, strain pre9, hits give low values 0.972 | locus YGR229C, strain SMI1, hits give low values 0.982 | locus YGR252W, strain gcn5, hits give low values 0.902 | locus YHR013C, strain ard1, hits give low values 0.978 | locus YHR027C, strain rpn1, hits give low values 0.983 | locus YHR030C, strain SLT2, hits give low values 0.987 and 0.976 | locus YHR079C, strain IRE1 (second series), hits give low values 0.982 | locus YHR079C, strain IRE1, hits give low values 0.949 | locus YHR094C, strain hxt1, hits give low values 0.988 | locus YHR129C, strain ARP1, hits give low values 0.994 | locus YHR142W, strain chs7, hits give low values 1.02 | locus YHR200W, strain rpn10, hits give low values 0.989 | locus YIL066C, strain RNR3, hits give low values 0.973 | locus YIL073C, strain SPO22, hits give low values 1.12 | locus YIL125W, strain kgd1, hits give low values 0.99 | locus YIR030C, strain dcg1, hits give low values 0.979 | locus YJL092W, strain hpr5, hits give low values 0.996 | locus YJL095W, strain BCK1 (second series), hits give low values 0.983 | locus YJL095W, strain BCK1, hits give low values 0.988 and 0.979 | locus YJL115W, strain asf1, hits give low values 0.989 | locus YJL129C, strain trk1, hits give low values 0.959 | locus YJL134W, strain LCB3, hits give low values 0.987 | locus YJL154C, strain vps35, hits give low values 0.971 | locus YJL164C, strain tpk1, hits give low values 0.998 | locus YJL166W, strain qcr8, hits give low values 0.993 | locus YJL168C, strain set2, hits give low values 1 | locus YJL187C, strain SWE1 (second series), hits give low values 0.973 | locus YJL187C, strain SWE1, hits give low values 0.993 | locus YJR043C, strain POL32, hits give low values 0.997 | locus YJR066W, strain TOR1, hits give low values 0.917
